# Measurements: PubChem BioAssay AID463173 (ICCB-Longwood Screening Facility, Harvard Medical School, 2010)
# Out of some 52,000 compounds screened, about 4,300 (8.3%) were called active. The entries come from a sample that favours actives as a whole. Values without a mark were called inactive. Cut-off read from the data, not from the text of the source: active = survival mostly below about 52% (no sharp cut-off); inactive = mostly above about 56%.
# System: DeltatarO mutant
# Assay: growth inhibition of S. aureus wild type versus tarO mutant, primary screen, teichoic acid synthesis inhibitors, RN4220, OD600 (AID 463173)
# Conditions: OD600, 18 h, stronger effect = lower value, screened at 18.75 µg/mL (by protocol)
row,Structure (SMILES),survival
1,Cc1ccc(-c2onc(C)c2C)cc1S(=O)(=O)Nc1ccc(Cl)cn1,97%
2,Cc1ccc(CN2C(=O)C3(SCC(=O)N3c3ccc(C)c(C)c3)c3ccccc32)cc1 (stereo unspecified),99%
3,COc1ccccc1NC(=O)C1CCN(S(=O)(=O)c2cn(C)cn2)CC1,69%
4,COc1ccccc1C(=O)N1CCN(Cc2cc(=O)oc3cc(C)ccc23)CC1,38% (active)
5,CCC(Sc1ncnc2sc3c(c12)CCCC3)C(=O)OCC(C)C (stereo unspecified),-6% (active)
6,CCCOc1ccc(-c2nc3ccc(Br)cc3c(=O)o2)cc1,81%
7,Cc1nc(-c2ccc(F)cc2)sc1CCNC(=O)c1ccccc1C(F)(F)F,97%
8,O=C(CSCn1nnc2c(=O)[nH]c(Cc3ccc(F)cc3)nc21)Nc1ccccc1,52%
9,COc1cccc(CNc2nc3c(-c4cccc(C)c4)nnn3c3ccccc23)c1,96%
10,CCN(C(=O)CSc1nc2ccccc2[nH]1)c1ccccc1,85%
11,COc1cc(NC(=O)CSc2nc(-c3cccs3)cc(C(F)(F)F)n2)cc(OC)c1OC,49%
12,Cc1ccc(-n2c(-c3ccc(Br)cc3)nc3c(cnn3-c3ccccc3)c2=O)cc1,39% (active)
13,Cc1ccccc1-c1nnc(SCC(=O)N(C)c2ccccc2)o1,79%
14,CC(O)c1nc2ccccc2n1Cc1ccccc1 (stereo unspecified),57%
15,CCn1c(C(=O)Nc2cc(Cl)ccc2C)cc2sc(Cl)cc21,77%
16,CCCCNc1nc(Oc2ccc(OCCC)nn2)nc(N(C)C)n1,84%
17,COc1cc(OC)c(NC(=O)c2cc(C)nc3c2c(C)nn3-c2ccc(C)cc2)cc1Cl,103%
18,CCOc1ccccc1NC(=O)CCCc1nc(-c2ccccc2Cl)no1,38% (active)
19,Cc1ccc(NC(=O)Cn2cc(S(=O)(=O)c3ccc(C)cc3)c(=O)c3cc4c(cc32)OCO4)cc1,58%
20,Cc1ccccc1N1CCN(S(=O)(=O)c2nnc(NC(=O)c3ccc(C(C)C)cc3)s2)CC1,38% (active)
21,COc1cccc(-n2cc(C(=O)NCc3ccc(C)cc3)c3ccccc3c2=O)c1,81%
22,CC(C)(C)OC(=O)N1CCC(c2c(C(=O)N3CCN(c4ccccc4)CC3)cnn2-c2ccccc2)CC1,81%
23,COc1ccccc1C(=O)Nc1c(C(=O)c2ccccc2)oc2ccccc12,-1% (active)
24,Cn1c(=O)c2c(nc(SCC(=O)Nc3ccc(F)c(F)c3)n2Cc2ccccc2F)n(C)c1=O,111%

row,Structure (SMILES),survival
1,N#CC(C#N)=Cc1cn(CCOc2ccc3c(c2)OCO3)c2ccccc12,98%
2,CCC(=O)N1c2ccccc2C(C)(c2ccccc2)CC1(C)C (stereo unspecified),-8% (active)
3,CCOc1ccc(CN(CCc2ccc3c(c2)OCO3)Cc2cc(OC)c(OC)cc2OC)cc1,44%
4,Cc1cc2c(cc1S(=O)(=O)NCc1ccc(N(C)C)cc1)OCC(=O)N2,80%
5,O=C(CSc1nc2ccccc2n1Cc1cccc(F)c1)N1CCN(c2ccc(F)cc2)CC1,64%
6,COc1cccc2cc(-c3csc(-c4ccc(Cl)cc4)n3)c(=O)oc12,99%
7,CNC(=O)CSc1ncnc2sc3c(c12)CCCC3,80%
8,CCCC(=O)Nc1nnc(S(=O)(=O)N(C)c2ccccc2)s1,108%
9,CCCCCN1C(C(=O)c2ccccc2)=C(OC(=O)CC)c2ccccc2S1(=O)=O,-4% (active)
10,CCCn1c(C(=O)OC)cc2c1ccn2C,78%
11,Cc1ccc(NC(=O)Cn2c(=O)oc3cc(S(=O)(=O)N4CCCC4)ccc32)cc1F,113%
12,Cc1cn(C)c(CC(=O)NCc2ccc(Cl)cc2)c1C(=O)O,102%
13,O=C(NC1CC(=O)N(c2ccccc2)C1)c1ccc(S(=O)(=O)N2CCCCC2)cc1 (stereo unspecified),17% (active)
14,CCOC(=O)c1ccc(N2C(=O)c3n[nH]c(-c4cccs4)c3C2c2ccc(C(C)C)cc2)cc1 (stereo unspecified),104%
15,CCOc1ccc(C2C(=O)N(C3CCCCCC3)CC(=O)N2CCc2ccccc2)cc1OC (stereo unspecified),88%
16,CCn1c(=O)c(=O)n(CC)c2cc(N3CCCCC3)c(NC(=O)c3cccc(OC)c3)cc21,85%
17,Cc1ccc(Cn2c(CCNC(=O)C(C)C)nc3ccccc32)cc1,78%
18,CCCc1cc(N2CCN(c3cc(Cl)ccc3C)CC2)n2cnnc2n1,30% (active)
19,CC(C)NC(=O)c1ccc2c(c1)nc1n2CCCCC1,91%
20,COc1ccc(NC(=O)c2ccco2)cc1NC(=O)c1ccc(C)c(C)c1,49% (active)
21,CCOc1ccc(OCC)c(NC(=O)CN(c2ccc(C)cc2)S(=O)(=O)c2c(C)n[nH]c2C)c1,32% (active)
22,Cc1ccc(-n2c(=O)c3oc4ccccc4c3n(CC(=O)Nc3ccccc3)c2=O)cc1C,54%
23,CC1CCc2c(sc(NC(=O)Cc3ccccc3)c2C(=O)Nc2ccc(Cl)cc2)C1 (stereo unspecified),57%
24,Cc1nn(-c2ccccc2)c(OC(=O)c2ccccc2)c1S(=O)(=O)c1ccccc1,81%

row,Structure (SMILES),survival
1,Cc1c(CCC(=O)NCCc2ccccc2F)c(=O)oc2cc(O)ccc12,61%
2,Cc1cc(C)c(Cn2c3ccccc3c3cnn(CC(=O)N4CCCCC4)c(=O)c32)c(C)c1,126%
3,COc1ccc2oc(=O)cc(CN3CCN(C(=O)c4ccccc4Br)CC3)c2c1,44% (active)
4,CCN1CCN(CCCNC(=O)c2cnn(-c3ccc(C)cc3C)c2C2CCN(C(=O)OC(C)(C)C)CC2)CC1,144%
5,CC(C)C(NS(=O)(=O)c1ccccc1)C(C)C,97%
6,CC(C)CN1CCc2nc(N3CCN(c4ncccn4)CC3)ncc2C1,72%
7,Cc1ccc(-c2cn(-c3cccc(Cl)c3)c(S(=O)(=O)CC(=O)Nc3ccccc3F)n2)cc1,61%
8,COc1ccc(-c2nc(CS(=O)(=O)CC(=O)NCCc3ccc(C)cc3)c(C)o2)cc1,85%
9,Cc1ccc(C(=O)Nc2ccc(Br)cc2)cc1S(=O)(=O)NCc1ccccc1,83%
10,CCOC(=O)c1nc(Nc2ccccc2C)c2ccccc2n1,49%
11,CCN1CCN(Cc2c(O)ccc3oc(C)c(C(=O)Nc4ccc(OC)c(Cl)c4)c23)CC1,66%
12,CCOC(=O)c1c(NC(=O)COc2c(C)cc(Cl)cc2Cl)sc2c1CCCC2,53%
13,CC(=O)Nc1c(C)nn(-c2ccccc2)c1N1CCC(C(=O)Nc2ccc(F)cc2Cl)CC1,76%
14,CCOc1ccc(NS(=O)(=O)c2ccc3[nH]cc(C(=O)NCC4CCCO4)c(=O)c3c2)cc1 (stereo unspecified),87%
15,COc1cc(C(=O)Nc2nnc(S(=O)(=O)N(C)c3ccccc3)s2)cc(OC)c1OC,40% (active)
16,COc1ccc(NC(=O)c2ccc3oc(=O)c(S(=O)(=O)c4ccc(C)cc4)cc3c2)cc1OC,90%
17,CCOC(=O)c1cnc(SCC(=O)OC)nc1N,95%
18,Cc1nc2cccnc2n1-c1cccc(C(=O)NCCN(C)C)c1,74%
19,CCOc1cc(-c2ccc(OC(=O)c3ccc(Cl)cc3)c(OC)c2)cc(=O)c2c(C)oc(C)c12,80%
20,CCOc1ccccc1NC(=O)C(CC)n1c(C(=O)OC)cc2occc21 (stereo unspecified),-4% (active)
21,COC(=O)c1ccccc1NC(=O)c1ccc2c(c1)CCN2S(=O)(=O)c1ccc(Cl)cc1,69%
22,Cc1cccc(-c2noc(CN(C(=O)c3ccccc3Cl)C(C)C)n2)c1,62%
23,CC(=O)Nc1nonc1-c1nnc(SCc2ccccc2)n1C,44%
24,Cc1ccc(CNC(=O)c2cc(=O)c3cc(C)ccc3o2)cc1,42% (active)

row,Structure (SMILES),survival
1,O=C(Nc1ccc(NC(=O)c2ccccc2F)cn1)c1ccco1,82%
2,CCCC1N=C2c3ccccc3N=C(SCC(=O)NCCc3ccc(Cl)cc3)N2C1=O (stereo unspecified),93%
3,COc1ccc(OC)c(NC(=O)c2nc(SCc3ccccc3F)ncc2Cl)c1,70%
4,CC(C)Nc1nc(Cl)nc(NCCO)n1,110%
5,Cc1cc2n(n1)CCCN2C(=O)Nc1ccccc1C(F)(F)F,76%
6,CCN1/C(=C\C(=O)C2CC2)Sc2ccccc21,81%
7,CCC(=O)N1CCc2cc(Br)cc(S(=O)(=O)NCCc3ccccc3)c21,43% (active)
8,COC(=O)c1ccc(C2c3c(-c4ccc(Br)cc4)n[nH]c3C(=O)N2c2ccc(Cl)cc2)cc1 (stereo unspecified),93%
9,CCS(=O)(=O)c1ncc(Cl)c(C(=O)Nc2ccc(S(=O)(=O)N(C)c3ccccc3)cc2)n1,0% (active)
10,COc1ccc(NC(=O)Cn2c(=O)n(Cc3ccco3)c(=O)c3oc4ccccc4c32)cc1Cl,53%
11,CCOc1ccccc1NC(=O)c1c(NC(=O)c2ccccc2)sc2c1CCCC2,58%
12,CCOc1ccc(NC(=O)CSc2ncc3c(n2)-c2cc(Cl)ccc2N(C)S3(=O)=O)cc1,0% (active)
13,O=c1c2cc3c(cc2n(Cc2cccc(Cl)c2)c(=O)n1Cc1nc(-c2ccccc2)no1)OCO3,61%
14,CCCn1ccc2c(OCC(=O)Nc3ccccc3OCC)cccc2c1=O,102%
15,CCCn1cc(S(=O)(=O)c2ccc(C)c(C)c2)c(=O)c2cc(F)c(N3CCC(C)CC3)cc21,67%
16,COc1ccc(C(=O)NNc2ncnc3c2cnn3-c2ccccc2)cc1,92%
17,CCOC(=O)c1c(NC(=O)C2c3ccccc3Oc3ccccc32)sc2c1CCC(CC)C2 (stereo unspecified),52%
18,CCOc1ccc(Nc2c(S(=O)(=O)c3ccc(C)cc3)cnc3ccc(F)cc23)cc1,64%
19,CCC(=O)N1CCc2cc(CNC(=O)c3ccc(F)cc3)ccc21,73%
20,Cc1cccc(Cn2c(CNC(=O)c3ccccc3)nc3ccccc32)c1,64%
21,COC(=O)C(C)Sc1cc(C)c2ccccc2n1 (stereo unspecified),76%
22,COc1ccccc1NC(=O)CCn1nc(-c2ccccc2)c2ccccc2c1=O,42% (active)
23,COC(=O)Cn1c(=NC(=O)c2ccc3c(c2)OCCO3)sc2ccccc21,97%
24,COc1ccc(C2CC(=O)c3cc(-c4nc(-c5cccc([N+](=O)[O-])c5)cs4)c(=O)n(-c4ccc(OC)cc4)c3C2)cc1 (stereo unspecified),57%
